Source: PubChem BioAssay (National Center for Advancing Translational Sciences (NCATS))
Hits are enriched below; roughly 7.3% of the tested compounds scored in any of these assays.
HCV inhibitor – blocks hepatitis C virus. Huh7.5.1 HCVcc-Cre infection, luciferase reporter, 44 h. Potency, µM (titrated, usually from 41.8 µM), usual class: inhibitors. hit rate 3.4% among 340,000. AID 651820
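Whole-lifecycle infectious HCVcc-Cre system; cells 1,000/well, compound then virus (~0.5 moi) added 4 h after plating, 44 h culture. Luciferase read 15 sec following 15 min substrate incubation, room temp.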
HCMV antiviral – human cytomegalovirus inhibition; HFF cells, HCMV-luciferase reporter, 72 h; stronger effect = lower value; activity change, negative = inhibition, % at 57.5 µM; hit rate 4.5% among 410,000; AID 1259415; in the data active means activity change below about -60%; inconclusive means no clear call, values can overlap the other calls; inactive means above about -39%
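HFF cells seeded 16 h at 37C, treated with compounds, infected with luciferase-reporter HCMV at MOI 1 PFU/cell; luciferase read at 72 h post infection, normalized to buffer-only and Salinomycin controls.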
Vaccinia mCherry – vaccinia inhibition (mCherry reporter) | Vaccinia virus mCherry reporter infection, fluorescence | Potency, µM (highest dose often 36.5 µM), usual class: inhibitors | hit rate 0.63% among 310,000; calls by dose curve; tested in A549 cells; further: nearly all actives have a fitted effect of over 35% in size
VACV Venus inh – inhibitors of vaccinia virus (Venus reporter). hit rate 0.46% among 330,000. Potency, µM (titrated, usually from 36.5 µM), actives largely listed as inhibitors. Vaccinia virus Venus reporter expression, fluorescence. AID 720580; calls by dose curve; tested in A549 cells; further: nearly all actives have a fitted effect of over 30% in size
FMDV antiviral – blocks foot and mouth disease virus. FMDV antiviral cell-based qHTS. Potency, µM (doses to about 57.9 µM), actives largely listed as inhibitors. hit rate 1.2% among 410,000; calls by dose curve; tested in HEK293T cells; further: read-out not given here; nearly all actives have a fitted effect of over 45% in size
HCV inh confirm – confirmation of hepatitis C virus inhibitors | HCVcc-Cre infectious virus cell assay, luciferase, inhibition | Potency, µM (doses to about 41.8 µM), actives largely listed as inhibitors | hit rate 78% among 640 | shares compounds with HCV inhibitor | AID 720575; further: nearly all actives have a fitted effect of over 80% in size
HCV cytotox – toxic to HCV host cells, flagging false HCV inhibitors; hit rate 22% among 640; HCV host cell line cytotoxicity counterscreen; Potency, µM (highest dose often 41.8 µM), usual class: inhibitors; AID 720576; shares compounds with HCV inhibitor;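 further: 44 h compound exposure; nearly all actives have a fitted effect of over 55% in size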
Large screens that a line does not name were inactive (follow-up assays come after a bar, where shown). Unless noted, the call rests on the fitted dose curve; in most records, active means well fitted curve in the direction sought with a large enough effect; inconclusive means small, poorly fitted or top-dose-only effect, or another doubt; inactive means no such curve, though single readings can be large; an effect the other way counts as inactive or inconclusive.

O=C(Nc1cc(C(F)(F)F)ccc1N1CCCCC1)c1ccc(Br)o1	HCV inhibitor 5µM (no result: Vaccinia mCherry, VACV Venus inh) | HCV inh confirm 14µM | HCV cytotox inactive
COc1ccc(Cc2nc3ccc(C(=O)N(C)Cc4nccn4C)cc3o2)cc1	none (no result: HCV inhibitor)
COc1ccc(C(=O)Nc2nc(-c3cccs3)cs2)cc1	HCV inhibitor inconclusive | HCV inh confirm 22µM | HCV cytotox 0.0025µM
O=c1c2ccccc2nc2n1C(CSc1ccc(F)cc1)CS2 (configuration not stated)	none
CCOc1cc(CNC(C)(C)C)ccc1OCC(=O)Nc1cccc(C(F)(F)F)c1	HCV inhibitor inconclusive | HCV inh confirm 3.15µM | HCV cytotox inactive
COCCN1CCN(c2c(C)c(C)nc3cc(-c4cccc(OC)c4)nn23)CC1	HCV inhibitor inconclusive
CCc1ccc2[nH]c(=O)c(CN(Cc3ccccc3OC)Cc3nnnn3Cc3ccco3)cc2c1	HCV inhibitor 8.9µM, VACV Venus inh 28µM, FMDV antiviral inconclusive (no result: Vaccinia mCherry) | HCV inh confirm 25µM | HCV cytotox inactive
[O-][n+]1onc2c3cc(-c4ccccc4)nnc3ccc21	HCV inhibitor inconclusive, HCMV antiviral -99, Vaccinia mCherry inconclusive | HCV inh confirm inconclusive | HCV cytotox inactive
Cc1ccc(-n2nc3c(N4CCC(C(=O)N5CCN(C)CC5)CC4)nnc(C)c3c2C)cc1	HCV inhibitor 4.5µM, HCMV antiviral inconclusive (no result: Vaccinia mCherry, VACV Venus inh) | HCV inh confirm 16µM | HCV cytotox inactive
CC1=C(C)/C(=N/OC(=O)c2cccc([N+](=O)[O-])c2)C=CC1=O	HCV inhibitor 7.1µM, FMDV antiviral inconclusive (no result: HCMV antiviral, Vaccinia mCherry, VACV Venus inh) | HCV inh confirm 31µM | HCV cytotox 31µM
COc1ccc(CCNc2ccc(S(=O)(=O)N3CCN(C)CC3)cc2[N+](=O)[O-])cc1	HCV inhibitor inconclusive
Cc1ccccc1-c1nc2c(s1)CCc1onc(-c3ccc(Cl)cc3)c1-2	none
Cc1cccc(CNC(=O)CCCN2C(=O)COc3ccc(C)cc32)c1	none (no result: HCV inhibitor)
O=C(CN(Cc1ccccc1)C1=NCCS1)c1ccc(Cl)cc1	HCV inhibitor 6.31µM (no result: Vaccinia mCherry, VACV Venus inh) | HCV inh confirm 8.87µM | HCV cytotox inactive
CC(=O)c1sc(NC(=O)CCS(=O)(=O)c2ccc(C)cc2)nc1C	HCV inhibitor 2.82µM, VACV Venus inh inconclusive | HCV inh confirm inconclusive | HCV cytotox inconclusive
Cn1nnnc1Sc1ncnc2scc(-c3ccc(C#N)cc3)c12	HCMV antiviral -94, FMDV antiviral 28µM (no result: HCV inhibitor, Vaccinia mCherry, VACV Venus inh) | HCV inh confirm 25µM | HCV cytotox 25µM
O=C(CSc1nnc2c(n1)[nH]c1ccc(F)cc12)Nc1ccccc1F	none
COC(=O)N(C)C[C@H]1OCc2cn(nn2)CCCC(=O)N([C@H](C)CO)C[C@@H]1C	none (no result: HCV inhibitor, Vaccinia mCherry, VACV Venus inh, FMDV antiviral)
CCN1CCN(CCCOc2ccc(-c3ccccc3)cc2)CC1	HCV inhibitor 2.8µM (no result: FMDV antiviral) | HCV inh confirm 14µM | HCV cytotox inactive
O=C(c1cn(-c2ccccc2)nc1-c1cccc([N+](=O)[O-])c1)N1CCCCC1	HCV inhibitor inconclusive, HCMV antiviral inconclusive | HCV inh confirm 11µM | HCV cytotox inactive
C=CCNC(=O)c1ccc(Cn2c(=S)[nH]c3cc4c(cc3c2=O)OCO4)cc1	HCV inhibitor inconclusive (no result: Vaccinia mCherry, VACV Venus inh) | HCV inh confirm 2.5µM | HCV cytotox inactive
Cc1cccc(CN2C(=O)N/C(=C/c3cc(C)n(-c4cc(C)ccn4)c3C)C2=O)c1	HCV inhibitor 1.8µM (no result: HCMV antiviral, Vaccinia mCherry) | HCV inh confirm 16µM | HCV cytotox inactive
Cc1cc(S(=O)(=O)Nc2ccc3ccccc3c2)c(C)s1	HCV inhibitor inconclusive, HCMV antiviral inconclusive (no result: Vaccinia mCherry, VACV Venus inh) | HCV inh confirm 22.3µM | HCV cytotox inconclusive
O=C(c1cccc(F)c1)N(Cc1cc2cc3c(cc2nc1N1CCOCC1)CCC3)CC1CCCO1 (configuration not stated)	none (no result: HCV inhibitor, HCMV antiviral)
Cc1nc(NC2=NCN(CCc3ccccc3)CN2)nc2ccccc12	none (no result: HCMV antiviral, Vaccinia mCherry, VACV Venus inh, FMDV antiviral)
CC(=O)Nc1ccc(/C=C/c2nc3ccccc3o2)cc1	HCV inhibitor inconclusive (no result: Vaccinia mCherry, VACV Venus inh)
Cc1cc(C)cc(N=c2c([N+](=O)[O-])nn(-c3ccc(Cl)cc3)n2O)c1	HCV inhibitor inconclusive | HCV inh confirm 16µM | HCV cytotox inactive
Cn1c(=O)c2c(nc(SCC(=O)NCc3ccc4c(c3)OCO4)n2Cc2ccc(Cl)cc2)n(C)c1=O	HCV inhibitor 2.51µM (no result: Vaccinia mCherry, VACV Venus inh) | HCV inh confirm 3.53µM | HCV cytotox inactive
O=[N+]([O-])c1cccc2ccc(/C=C/c3ccc(F)cc3)nc12	HCV inhibitor 1µM, Vaccinia mCherry inconclusive | HCV inh confirm 3.1µM | HCV cytotox inactive
FC(F)(F)c1cccc(NC(=S)Nc2ccc(Cl)c(Cl)c2)c1	none
C=CC[C@H](CC(=O)N(CCO)Cc1ccccc1)C(=O)N[C@H](COC(=O)[C@@H](CC=C)CC(=O)OC(C)(C)C)Cc1ccccc1	HCV inhibitor inconclusive, VACV Venus inh inconclusive
Cc1ccc(C)c2sc(N3CCN(C(=O)c4ccc([N+](=O)[O-])o4)CC3)nc12	HCV inhibitor inconclusive, Vaccinia mCherry inconclusive, VACV Venus inh inconclusive, FMDV antiviral inconclusive
NC(=O)C1CCN(C2=C(NS(=O)(=O)c3ccccc3)C(=O)c3ccccc3C2=O)CC1	FMDV antiviral inconclusive
COc1ccc(F)cc1S(=O)(=O)NCCc1csc2nc(-c3cccc(C)c3)nn12	none (no result: HCV inhibitor)
O=C(Nc1ccc(/C=C/c2nc3ccccc3o2)cc1)c1c(F)cccc1F	HCV inhibitor 5.6µM, VACV Venus inh inconclusive (no result: Vaccinia mCherry) | HCV inh confirm 4.4µM | HCV cytotox inactive
Cc1ccc(NC(=O)COc2ccccc2C(=O)Nc2ccccc2)cc1	none (no result: HCV inhibitor, HCMV antiviral, FMDV antiviral)
CN(CCc1ccccc1)C(=O)c1ccc(NC(=O)Cc2cccc(NC(=O)C3CCN(C(=O)CCc4ccccc4)CC3)c2)cc1	none
CCN1/C(=C\C(=S)Nc2ccccc2)Sc2ccccc21	HCV inhibitor 6.3µM, HCMV antiviral -61 | HCV inh confirm 14µM | HCV cytotox inconclusive
